Screens from PubChem.
KCNQ2 block: inhibitors of rat KCNQ2 potassium channel; CHO-K1 KCNQ2, FluxOR thallium flux, 20 min; stronger effect = lower value; B-score at 10 µM; actives 1.1% (n = 310,000);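 active means fluorescence ratio B-score at most minus 3 library SDs, with starting brightness B-score within 2 library SDs, cut at about -5.5 in these data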
KCNQ2 pot: enhances the rat KCNQ2 potassium channel | O88943 | CHO-K1 KCNQ2, FluxOR thallium flux fluorescence; stronger effect = higher value | B-score at 10 µM | actives 0.54% (n = 310,000) | AID 2239;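 active means fluorescence ratio B-score at least 3 SD of library B-scores, with initial fluorescence B-score within 3 of them, cut at about 5.3 in these data; same plate scores as AID 2156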;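 further: B-score of peak minus minimum over baseline fluorescence ratio after K+ and Tl+ stimulus; positive B-score means potentiation of KCNQ2 with more thallium influx and brighter signal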
Kir21 conf inh: confirmation of mouse Kir2.1 potassium channel inhibitors; Tl flux remaining, % of negative control (stronger effect = lower value), % at 10 µM; actives 41% (n = 2,300); Kir2.1-expressing cells, FluxOR thallium flux fluorescence; stronger effect = lower value; shares compounds with KCNQ2 pot;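 active means Primary-screen hit whose thallium flux fell at least 3 control SD below untreated wells in both duplicates, with normal baseline fluorescence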;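 further: 0% = blank wells without stimulus and 100% = stimulated no-compound controls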
Target sequence (P35561 whole entry, looked up): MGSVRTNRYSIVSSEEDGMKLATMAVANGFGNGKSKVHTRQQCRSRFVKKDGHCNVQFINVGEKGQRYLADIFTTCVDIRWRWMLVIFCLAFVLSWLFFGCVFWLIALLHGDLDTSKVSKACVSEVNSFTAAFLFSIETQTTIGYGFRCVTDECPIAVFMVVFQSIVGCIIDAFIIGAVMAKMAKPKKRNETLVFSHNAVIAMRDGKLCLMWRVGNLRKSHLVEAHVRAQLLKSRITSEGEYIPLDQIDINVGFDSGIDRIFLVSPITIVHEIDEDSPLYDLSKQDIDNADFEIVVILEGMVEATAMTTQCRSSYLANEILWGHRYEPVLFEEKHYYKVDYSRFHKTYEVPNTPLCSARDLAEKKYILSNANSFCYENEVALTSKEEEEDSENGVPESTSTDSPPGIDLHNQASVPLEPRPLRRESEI
HEK293 ctr: alters thallium flux in parental HEK293 cells, Kir2.1 counter-screen. FluxOR signal as % of negative control (100 = no effect), % at 10 µM. shares compounds with KCNQ2 pot. FluxOR thallium flux fluorescence; 0% = unstimulated blank wells. actives 19% (n = 2,300);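 active means dye signal at least 3 control SD above or below untreated wells in both duplicates, raw fluorescence within 3, either direction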;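 further: percent is based on the flux ratio of peak minus minimum fluorescence over baseline F0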
CHO-K1 Tl ctr: counter-screen for KCNQ2 potentiators: effect in parental CHO-K1 cells | shares compounds with KCNQ2 pot | FluxOR thallium flux fluorescence; zero = vehicle mean+3SD, 100% = vehicle-minus-blank window | activity increase over 3SD of controls, % at 10 µM | actives 43% (n = 1,200) | AID 2282;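 active means signal rise of at least 3 SD above the untreated control mean, in both duplicate wells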;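 further: counter screen of KCNQ2 potentiator hits so any rise reflects channel-independent effects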
KCNQ1 pot spec: selectivity of KCNQ2 potentiators: effect on human KCNQ1 | shares compounds with KCNQ2 pot | CHO KCNQ1 stable, FluxOR thallium flux fluorescence; beyond 3SD, as % of vehicle-control signal | activation over 3SD threshold, % at 10 µM | actives 28% (n = 1,200);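 active means fluorescence ratio rise of at least 3 SD of vehicle wells above their mean, in both replicate wells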;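 further: 0% = vehicle mean plus 3 SD and 100% = vehicle minus unstimulated blank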
KCNQ2 pot confirm: confirmation of rat KCNQ2 potassium channel potentiators. shares compounds with KCNQ2 pot. CHO-KCNQ2 cells, FluxOR thallium flux fluorescence. potentiation, less the hit threshold, % at 10 µM. actives 68% (n = 1,200);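 active means fluorescence ratio rising 3 SD or more over the vehicle control mean in both replicates, plus primary screen hit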;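 further: peak minus minimum thallium fluorescence divided by baseline after K/Tl stimulus; 0% = vehicle mean plus 3 SD and 100% = vehicle minus unstimulated blank difference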
Kir2-1 sel: tests whether KCNQ2 potentiators also affect mouse Kir2.1; shares compounds with KCNQ2 pot; HEK293 Kir2.1, FluxOR thallium flux fluorescence; activity over 3SD threshold, % at 10 µM; actives 2% (n = 1,200);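 active means fluorescence ratio rise of at least 3 SD above the vehicle-control mean, seen in both replicates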;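 further: 0% = vehicle mean plus 3 SD and 100% = vehicle minus no-stimulus blank window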
KCNQ2 W236L MoA: rat KCNQ2 W236L mutant potentiation by KCNQ2 potentiators; shares compounds with KCNQ2 pot; CHO KCNQ2-W236L, automated patch clamp current; current increase over 3SD of negative controls (%), stronger effect = higher value, % at 25 µM; actives 10% (n = 940);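 active means current increase at least 3 SD of the untreated controls above them in both duplicate recordings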
Starred values were filed as active, the others as inactive; i = inactive; nt = no result shown. An excerpt weighted towards active compounds, which were near 1.6% of everything screened.

SMILES | KCNQ2 block | KCNQ2 pot | Kir21 conf inh | HEK293 ctr | others
COc1cc(C=NCC2OCCc3ccccc32)cc(OC)c1 (stereo not given) | i | 0.01 | nt | nt
CC1CCCC(N2CCN(C(=O)c3ccc([N+](=O)[O-])cc3)CC2)C1 (stereo not given) | i | nt | nt | nt
Cc1ccc(NC(=O)NCCCc2ccccc2)cc1 | i | 6.27* | i | i | CHO-K1 Tl ctr=5.9*;KCNQ1 pot spec=71.4*;KCNQ2 pot confirm=-2.7;Kir2-1 sel=-35.9;KCNQ2 W236L MoA=i
CSc1scc2c1-c1nc(SCC(=O)C(C)(C)C)ncc1CC2 | i | 6.68* | i | i | CHO-K1 Tl ctr=-10.9;KCNQ1 pot spec=61.0*;KCNQ2 pot confirm=2.8*;Kir2-1 sel=-37.2;KCNQ2 W236L MoA=i
O=C(COc1ccc2ccccc2c1Br)N1CCCCC1 | i | 13.4* | i | i | CHO-K1 Tl ctr=-2.4;KCNQ1 pot spec=-24.7;KCNQ2 pot confirm=30.1*;Kir2-1 sel=-35.1;KCNQ2 W236L MoA=i
CCOC(=O)c1cc(C)sc1NC(=O)CSC1=NCCS1 | i | nt | nt | nt
COc1ccc(OC)c(CNc2ncc(-c3ccc(F)cc3)n2C)c1 | i | nt | nt | nt
CC(C)C1Cc2c(sc(NC(=S)NC(=O)c3ccccc3)c2C#N)CO1 (stereo not given) | i | 1.59 | nt | nt
CCCCCCCOC(=O)C[N+](C)(C)CCOC1CC2CCC1(C)C2(C)C (stereo not given) | i | nt | 15.5%* | i
S=c1[nH]c2cc(-c3ccccc3)ccc2o1 | i | 17.9* | i | 499.5%* | CHO-K1 Tl ctr=-16.8;KCNQ1 pot spec=-5.9;KCNQ2 pot confirm=99.8*;Kir2-1 sel=3.9*;KCNQ2 W236L MoA=i
COc1ccc(/C=C2/C(=O)C(C)(C(C)C)CCC2C)cc1 (stereo not given) | i | nt | nt | nt
O=C1C(Cl)=C(N2CCC(C(=O)O)CC2)C(=O)c2ccccc21 | i | nt | nt | nt
CCCn1c(=N)n(CC(O)c2ccc(C)cc2)c2ccccc21 (stereo not given) | i | 0.93 | 60.0%* | i
CC/C(=N\NC(=O)c1ccc2c(c1)OCO2)C12CC3CC(CC(C3)C1)C2 | i | nt | nt | nt
CCc1nc(-n2[nH]c(=O)c3ccccc3c2=O)c2c3c(sc2n1)CCCC3 | i | nt | nt | nt
COC(=O)c1nc(NC(=S)NC(=O)c2cccs2)sc1C | i | 5.79* | i | 140.5%* | CHO-K1 Tl ctr=5.0*;KCNQ1 pot spec=-29.9;KCNQ2 pot confirm=-1.6;Kir2-1 sel=-36.8;KCNQ2 W236L MoA=i
CC1CCc2c(sc(NS(=O)(=O)c3ccccc3)c2C(=O)OC(C)C)C1 (stereo not given) | i | 4.06 | i | i
CCOC(=O)CN(C(=O)COc1ccc2c(C)cc(=O)oc2c1)c1ccc(OCC)cc1 | i | nt | nt | nt
CCCCn1c(N)c(N(CCOC)C(=O)COC(=O)CCOc2ccccc2)c(=O)[nH]c1=O | i | nt | i | i
C/C(N)=C(/C#N)C(=O)COC(=O)C1CCC(C(C)(C)C)CC1 (stereo not given) | i | 5.28 | 28.0%* | i | CHO-K1 Tl ctr=8.1*;KCNQ1 pot spec=-36.3;KCNQ2 pot confirm=7.8*;Kir2-1 sel=-102.5;KCNQ2 W236L MoA=i
CC(C)C(=O)C1=Cc2cc([N+](=O)[O-])ccc2OC1N1CCOCC1 (stereo not given) | i | nt | nt | nt
O=C(Nc1cc(C(F)(F)F)ccc1N1CCCCC1)c1cccc([N+](=O)[O-])c1 | i | 2.3 | nt | nt
Cc1cccc(CCNC(=O)COc2cc(=O)n(C)c3ccccc23)c1 | i | nt | nt | nt
CCN(c1ccccc1)S(=O)(=O)c1cc([N+](=O)[O-])ccc1N | i | 5.04 | 56.0%* | i
COc1ccc(NC(=O)Cn2nnc(C(=O)NCc3ccc4c(c3)OCO4)c2N)c(OC)c1 | i | nt | nt | nt
SMILES | KCNQ2 block | KCNQ2 pot | Kir21 conf inh | HEK293 ctr | others
O=S(=O)(NCc1ccc(Cl)cc1)c1cccc2cccnc12 | i | 0.01 | nt | nt
O=C1C=CC(=O)C(C2=C3C(=O)N(CCc4ccccc4)CC(=O)N3CCC2)=C1 | i | 0.29 | 69.0%* | 69.0%*
CCOc1ccccc1C(=O)NC(C(=O)OCC(=O)Nc1nnc(-c2ccccc2)o1)C(C)C (stereo not given) | i | nt | nt | nt
Clc1cccc(CN2CCC(Cc3ccccc3)CC2)c1 | i | nt | 71.0%* | i
Cc1ccc(C(O)(CNCc2ccccc2)c2ccccc2)cc1 (stereo not given) | i | nt | 46.0%* | i
COc1ccc(C(=O)NN/C(C)=C/C(=O)c2ccccc2)cc1 | i | 0.97 | nt | nt
CCOC(=O)C1=C(Cn2cnc3ccccc32)NC(=O)NC1c1cc(C)ccc1C (stereo not given) | i | 6.61* | i | 52.5%* | CHO-K1 Tl ctr=-10.4;KCNQ1 pot spec=-15.3;KCNQ2 pot confirm=-7.9;Kir2-1 sel=-39.4;KCNQ2 W236L MoA=i
COc1ccc(N2CCN(C(=O)Cc3ccc(S(=O)(=O)N4CCOCC4)s3)CC2)cc1 | i | 0.04 | nt | nt
CN(Cc1ccc(Cl)cc1)C(=O)c1ccc2ccccc2n1 | i | 0.42 | nt | nt
C/C(=N\NC(=O)c1nc2ccccn2c1C)c1cc2ccccc2o1 | i | 0.96 | nt | nt
CCCCNCc1cc(Br)c(OCc2cccs2)c(OC)c1 | i | nt | 19.5%* | i
COc1ccc(NC(=O)/C(C#N)=C/c2ccc(OCCN3CCOCC3)c(OC)c2)c(OC)c1 | i | 0.61 | nt | nt
COCCN(C(=O)Cc1cccs1)C(C(=O)NC1CCCC1)c1cc(OC)c(OC)c(OC)c1 (stereo not given) | i | 0.11 | nt | nt
O=C(COc1ccc2ccccc2c1Br)N1CCCC1 | i | 2.34 | nt | nt
Cc1cc(C(C)(C)C)oc1C(=O)N(CC(=O)NC1CCCC1)c1ccc(F)cc1 | i | nt | nt | nt
CCn1c(=S)[nH]c2scc(-c3cccs3)c2c1=O | i | 18.3* | i | 508.0%* | CHO-K1 Tl ctr=3.7*;KCNQ1 pot spec=-18.4;KCNQ2 pot confirm=94.1*;Kir2-1 sel=1.6*;KCNQ2 W236L MoA=i
O=C(NNS(=O)(=O)c1ccc(F)cc1)C1CC(c2cccnc2)=NO1 (stereo not given) | i | 0.39 | nt | nt
O=C(CSCc1ccccc1)N1CCN(c2ccccc2)CC1 | i | nt | nt | nt
Cc1ccc(Cc2cnc(N3C(=N)SC(C)C3=O)s2)cc1 (stereo not given) | i | 0.46 | nt | nt
COc1ccccc1CNC(=O)c1sccc1-c1ccccc1 | i | nt | 74.0%* | i
CCCCn1c(-c2ccncc2)nc2c1c(=O)[nH]c(=O)n2CC(C)C | i | nt | nt | nt
Cc1ccc2[nH]c3c(=O)n(CC(=O)Nc4ccccc4N4CCN(C)CC4)ncc3c2c1 | i | nt | nt | nt
CSc1ccc(OC2CCN(Cc3ccccc3)CC2)cc1 | i | nt | nt | nt
CC(NCc1cc(Br)ccc1OCC(=O)NCc1ccccc1)c1ccccc1 (stereo not given) | i | nt | 43.0%* | i
O=C(N=C1SC2CS(=O)(=O)CC2N1CCc1ccccc1)C1CCCCC1 (stereo not given) | i | 1.21 | nt | nt
